Assay results: PubChem BioAssay (EPA / NIEHS)
Records with an inconclusive call do not appear. The source made the active and inactive calls. The calls were made as follows, unless noted: active = hit-call score of the fitted dose curve at least 0.9, where 1 is the maximum; inactive = score below 0.9.

Key:
[1] = target: Paired box protein Pax-6 (Homo sapiens) (UniProt P26367); assay: ATG_Pax6_CIS: Attagene CIS-FACTORIAL HepG2 Assay for human Paired Box 6 (PAX6) (AID 2282956); conditions: HepG2 CIS-FACTORIAL PAX6 reporter transcription, RNA readout; actives raise or lower the signal
Paired box protein Pax-6 (Homo sapiens), sequence (P26367 whole entry, looked up): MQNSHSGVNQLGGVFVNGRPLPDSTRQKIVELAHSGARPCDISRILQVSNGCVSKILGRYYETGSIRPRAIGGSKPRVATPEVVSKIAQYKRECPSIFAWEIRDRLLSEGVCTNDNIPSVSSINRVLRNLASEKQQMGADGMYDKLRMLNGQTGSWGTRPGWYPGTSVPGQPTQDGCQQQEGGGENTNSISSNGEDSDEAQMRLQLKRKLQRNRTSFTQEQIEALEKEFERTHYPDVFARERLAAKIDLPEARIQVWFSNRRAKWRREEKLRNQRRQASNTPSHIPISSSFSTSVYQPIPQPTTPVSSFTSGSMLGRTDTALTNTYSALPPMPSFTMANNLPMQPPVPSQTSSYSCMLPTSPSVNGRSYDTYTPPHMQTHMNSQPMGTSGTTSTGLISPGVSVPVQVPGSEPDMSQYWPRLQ
Summary of the method: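 HepG2 cells transiently transfected with multiplexed cis-promoter reporter units (endogenous TF activity) were dosed for 24 h. Reporter mRNA was quantified by RT-PCR, 6-FAM labeling, HpaI digestion and capillary electrophoresis; bidirectional fitting versus DMSO baseline.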

[2] = ATG_Sox_CIS: Attagene CIS-FACTORIAL HepG2 Assay for human SRY-box transcription factor (SOX) (AID 2282960); conditions: HepG2 Attagene cis-factorial SOX reporter, mRNA; actives raise or lower the signal
Summary of the method: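 Cells were transfected with reporter constructs under cis-regulatory promoters, then exposed to chemicals for 24 h. Reporter transcripts were quantified by fluorescence after RT-PCR and capillary electrophoresis; activity was fitted in both directions against DMSO.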

[3] = target: Transcription factor Sp1 (Homo sapiens) (UniProt P08047); assay: ATG_Sp1_CIS: Attagene CIS-FACTORIAL HepG2 Assay for human Specificity Protein 1 (Sp1) (AID 2282961); conditions: HepG2 Sp1 cis-reporter transcription, actives raise or lower the signal
Transcription factor Sp1 (Homo sapiens), sequence (P08047 whole entry, looked up): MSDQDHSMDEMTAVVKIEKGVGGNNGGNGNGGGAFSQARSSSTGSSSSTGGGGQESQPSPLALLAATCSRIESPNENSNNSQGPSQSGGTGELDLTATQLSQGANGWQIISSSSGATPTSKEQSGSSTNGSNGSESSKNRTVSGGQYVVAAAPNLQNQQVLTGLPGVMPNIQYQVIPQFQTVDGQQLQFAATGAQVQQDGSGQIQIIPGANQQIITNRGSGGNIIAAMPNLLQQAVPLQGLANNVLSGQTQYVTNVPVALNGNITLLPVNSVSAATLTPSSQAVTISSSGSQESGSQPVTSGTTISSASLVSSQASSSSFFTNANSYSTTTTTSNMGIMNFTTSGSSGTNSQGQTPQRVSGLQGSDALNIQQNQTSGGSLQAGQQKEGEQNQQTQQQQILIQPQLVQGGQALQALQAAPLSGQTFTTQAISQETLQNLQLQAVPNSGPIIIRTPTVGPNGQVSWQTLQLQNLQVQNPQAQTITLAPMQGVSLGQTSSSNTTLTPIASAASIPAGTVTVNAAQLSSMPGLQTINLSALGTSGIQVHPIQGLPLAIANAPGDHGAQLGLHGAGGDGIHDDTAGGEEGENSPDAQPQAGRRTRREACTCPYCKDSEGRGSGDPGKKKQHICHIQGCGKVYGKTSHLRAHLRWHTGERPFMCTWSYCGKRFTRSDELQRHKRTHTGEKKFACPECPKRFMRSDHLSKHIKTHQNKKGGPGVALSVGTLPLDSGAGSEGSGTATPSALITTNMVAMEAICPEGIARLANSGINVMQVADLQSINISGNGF
Summary of the method: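 Measures mRNA induction of an Sp1-linked reporter in HepG2 cells 24 h post-dosing. Multiplexed reporters read by RT-PCR and capillary electrophoresis; DMSO serves as negative control and baseline.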

[4] = ATG_SREBP_CIS: Attagene CIS-FACTORIAL HepG2 Assay for human Sterol Regulatory Element Binding (SREBP) (AID 2282962); conditions: HepG2 Attagene cis-factorial SREBP reporter, mRNA; actives raise or lower the signal
Summary of the method: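 HepG2 cells transiently transfected with multiplexed cis-element reporter units report endogenous transcription factor activity. After 24 h of chemical exposure, reporter mRNA was quantified by RT-PCR, 6-FAM labelling, HpaI digestion and capillary electrophoresis; bidirectional fits used DMSO as baseline.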

[5] = target: Signal transducer and activator of transcription 3 (Homo sapiens) (UniProt P40763); assay: ATG_STAT3_CIS: Attagene CIS-FACTORIAL HepG2 Assay for human Signal Transducer and Activator of Transcription 3 (STAT3) (AID 2282963); conditions: HepG2, Attagene cis-factorial STAT3 reporter transcription; actives raise or lower the signal
Signal transducer and activator of transcription 3 (Homo sapiens), sequence (P40763 whole entry, looked up): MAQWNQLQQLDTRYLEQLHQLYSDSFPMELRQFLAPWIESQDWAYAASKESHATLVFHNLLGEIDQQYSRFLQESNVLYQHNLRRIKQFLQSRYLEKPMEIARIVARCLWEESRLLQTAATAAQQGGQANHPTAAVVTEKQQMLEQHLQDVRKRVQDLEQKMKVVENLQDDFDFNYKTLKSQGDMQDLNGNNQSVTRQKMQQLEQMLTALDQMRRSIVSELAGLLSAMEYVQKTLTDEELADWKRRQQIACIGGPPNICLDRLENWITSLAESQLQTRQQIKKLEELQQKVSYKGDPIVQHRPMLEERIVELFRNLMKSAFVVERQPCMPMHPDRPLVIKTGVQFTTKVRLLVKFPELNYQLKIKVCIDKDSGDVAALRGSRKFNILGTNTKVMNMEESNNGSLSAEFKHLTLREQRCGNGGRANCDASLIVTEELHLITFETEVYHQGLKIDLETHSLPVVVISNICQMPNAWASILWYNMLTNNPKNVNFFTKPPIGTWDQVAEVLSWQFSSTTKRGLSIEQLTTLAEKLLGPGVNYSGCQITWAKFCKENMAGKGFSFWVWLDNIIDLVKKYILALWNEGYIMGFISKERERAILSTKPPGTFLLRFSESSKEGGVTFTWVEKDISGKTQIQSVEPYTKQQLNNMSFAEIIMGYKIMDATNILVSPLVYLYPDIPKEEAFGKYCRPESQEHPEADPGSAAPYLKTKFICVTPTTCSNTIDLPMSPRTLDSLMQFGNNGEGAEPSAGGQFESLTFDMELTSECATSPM
Summary of the method: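 Transcript-level reporter assay. HepG2 transient MRTU transfection, 24 h exposure, fluorescence detection after RT-PCR and CE; DMSO baseline.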

[6] = ATG_TA_CIS: Attagene CIS-FACTORIAL HepG2 Assay for human TA Basal Promoter (AID 2282964); conditions: HepG2 Attagene CIS-factorial TA basal promoter reporter; actives raise or lower the signal
Summary of the method: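 HepG2 cells transiently transfected with multiplexed cis-promoter reporter units, dosed 24 h. Reporter mRNA measured by RT-PCR, 6-FAM labelling, HpaI digestion and capillary electrophoresis; bidirectional fit versus DMSO baseline, serving as background control.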

[7] = ATG_TCF_b_cat_CIS: Attagene CIS-FACTORIAL HepG2 Assay for human T-Cell-Factor with beta-catenin (TCF/b-cat) (AID 2282965); conditions: HepG2 TCF/beta-catenin cis-reporter transcription, actives raise or lower the signal
Summary of the method: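 Using capillary electrophoresis as the read-out, labelled reporter cDNA fragments from transiently transfected HepG2 were sized and quantified. Exposure lasted 24 hours; activity in either direction was referenced to DMSO.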

[8] = ATG_TAL_CIS: Attagene CIS-FACTORIAL HepG2 Assay for human TAL Basal Promoter (AID 2282966); conditions: HepG2 Attagene cis-factorial TAL promoter reporter; actives raise or lower the signal;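 also: background control endpoint measuring basal TAL promoter reporter mRNA not a specific factor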
Summary of the method: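 Readout: reporter mRNA, fluorescence by CE. System: HepG2, transient multi-reporter transfection, endogenous TF activity. Exposure: 24 h. Analysis: bidirectional, DMSO-normalized; background control.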

[9] = ATG_TGFb_CIS: Attagene CIS-FACTORIAL HepG2 Assay for human Transforming Growth Factor (TGF) (AID 2282967); conditions: HepG2 Attagene CIS TGFb reporter, mRNA transcription; actives raise or lower the signal
Summary of the method: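 HepG2 cells transiently transfected with cis-promoter-driven multiplexed reporter units; 24 h compound exposure. Reporter mRNA measured by RT-PCR, 6-FAM labeling, HpaI digestion and capillary electrophoresis; bidirectional fit versus DMSO baseline.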

[10] = target: X-box-binding protein 1 (Homo sapiens) (UniProt P17861); assay: ATG_Xbp1_CIS: Attagene CIS-FACTORIAL HepG2 Assay for human X-box Binding Protein 1 (XBP1) (AID 2282972); conditions: HepG2 XBP1 cis-element reporter, Attagene multiplex; actives raise or lower the signal
X-box-binding protein 1 (Homo sapiens), sequence (P17861 whole entry, looked up): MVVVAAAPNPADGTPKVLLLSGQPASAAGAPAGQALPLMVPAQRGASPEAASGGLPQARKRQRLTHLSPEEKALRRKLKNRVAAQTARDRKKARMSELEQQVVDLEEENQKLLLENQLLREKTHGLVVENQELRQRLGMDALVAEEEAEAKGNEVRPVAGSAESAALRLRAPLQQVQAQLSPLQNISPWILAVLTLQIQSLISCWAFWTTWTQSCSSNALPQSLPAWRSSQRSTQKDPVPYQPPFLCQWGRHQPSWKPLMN
Summary of the method: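 HepG2 cells transiently transfected with cis-regulated multiple reporter transcription units; endogenous transcription factor activity measured 24 hours after chemical dosing. Reporter mRNA quantified by RT-PCR, 6-FAM primer extension, HpaI digestion and capillary electrophoresis; bidirectional fitting versus DMSO.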

[11] = target: Estrogen-related receptor gamma (Homo sapiens) (UniProt P62508); assay: ATG_ERRg_TRANS: Attagene TRANS-FACTORIAL HepG2 Assay for human Estrogen-Related Receptor gamma (ERRg) (AID 2282977; active = hit-call score of the fitted dose curve at least 0.9, where 1 is the maximum;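 also: hits increase reporter signal over DMSO so potencies reflect activators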); conditions: HepG2 Attagene TRANS reporter, ERRg transactivation
Estrogen-related receptor gamma (Homo sapiens), sequence (P62508 whole entry, looked up, the tested form may be a part): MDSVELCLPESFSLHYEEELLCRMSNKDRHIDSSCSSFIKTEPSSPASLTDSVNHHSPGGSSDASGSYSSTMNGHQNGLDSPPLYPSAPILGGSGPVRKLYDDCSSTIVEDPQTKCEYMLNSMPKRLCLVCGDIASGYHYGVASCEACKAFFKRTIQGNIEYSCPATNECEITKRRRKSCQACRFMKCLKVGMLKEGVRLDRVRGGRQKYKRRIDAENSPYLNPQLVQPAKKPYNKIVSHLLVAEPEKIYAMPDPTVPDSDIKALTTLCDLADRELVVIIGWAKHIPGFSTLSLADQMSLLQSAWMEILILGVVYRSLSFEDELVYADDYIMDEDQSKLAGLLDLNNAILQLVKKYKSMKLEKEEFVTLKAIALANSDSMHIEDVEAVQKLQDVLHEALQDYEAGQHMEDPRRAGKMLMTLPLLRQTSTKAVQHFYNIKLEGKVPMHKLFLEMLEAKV
Summary of the method: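 Transfect HepG2 with multiple GAL4-UAS reporter transcription units; dose chemicals 24 h; isolate RNA, reverse-transcribe with oligo(dT), PCR-amplify, label with 6-FAM, digest with HpaI; size fragments by capillary electrophoresis. DMSO serves as negative control.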

[12] = ATG_PPRE_CIS: Attagene CIS-FACTORIAL HepG2 Assay for human Peroxisome Proliferator-activated Response Element (PPRE) (AID 2282958); conditions: HepG2 PPRE cis-element reporter, Attagene transcription factor profiling; actives raise or lower the signal
Summary of the method: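 Transcript-level reporter induction in transfected HepG2 cells after 24 h chemical exposure, quantified by fluorescence from RT-PCR products separated by capillary electrophoresis.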

[13] = ATG_VDRE_CIS: Attagene CIS-FACTORIAL HepG2 Assay for human Vitamin D Receptor Element (VDRE) (AID 2282968); conditions: HepG2 VDRE cis-reporter transcription, actives raise or lower the signal
Summary of the method: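 RT-PCR/CE readout of reporter mRNA; HepG2, transient transfection, 24 h dosing; DMSO baseline; bidirectional analysis.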

[14] = target: Nuclear receptor subfamily 1 group I member 3 (Homo sapiens) (UniProt Q14994); assay: ATG_CAR_TRANS: Attagene TRANS-FACTORIAL HepG2 Assay for human Constitutive Androstane Receptor (CAR) (AID 2282969; active = hit-call score of the fitted dose curve at least 0.9, where 1 is the maximum;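 also: activators raise reporter mRNA above DMSO so AC50 marks induction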); conditions: HepG2 Attagene TRANS-FACTORIAL CAR reporter
Nuclear receptor subfamily 1 group I member 3 (Homo sapiens), sequence (Q14994 whole entry, looked up, the tested form may be a part): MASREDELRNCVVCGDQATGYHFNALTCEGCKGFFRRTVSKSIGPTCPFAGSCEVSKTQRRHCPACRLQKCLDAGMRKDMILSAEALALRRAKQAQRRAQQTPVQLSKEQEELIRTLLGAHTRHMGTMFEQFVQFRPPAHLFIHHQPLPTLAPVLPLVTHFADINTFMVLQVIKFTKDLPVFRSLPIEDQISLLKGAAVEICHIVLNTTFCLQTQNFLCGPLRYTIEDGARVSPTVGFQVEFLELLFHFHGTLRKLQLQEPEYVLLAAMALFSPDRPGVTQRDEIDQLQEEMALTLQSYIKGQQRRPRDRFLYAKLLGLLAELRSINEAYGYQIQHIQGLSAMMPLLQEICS
Summary of the method: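 HepG2 cells transiently transfected with multiplexed GAL4-UAS reporter units expressing chimeric NR-Gal4 proteins; compound exposure 24 h. Reporter mRNA measured by RT-PCR, 6-FAM labelling, HpaI digestion and capillary electrophoresis; gain-of-signal fitted against DMSO baseline.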

[15] = ATG_M_19_TRANS: Attagene TRANS-FACTORIAL HepG2 Assay for M19 Transcription Factor (Internal Marker) (AID 2282974; active = hit-call score of the fitted dose curve at least 0.9, where 1 is the maximum); conditions: HepG2 Attagene TRANS-FACTORIAL M19 internal marker reporter
Summary of the method: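 After transfection of HepG2 with GAL4-UAS-driven reporter constructs, cells are dosed for 24 h. Total RNA is reverse-transcribed, reporter sequences PCR-amplified and labelled, then HpaI-digested and sized by capillary electrophoresis.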

[16] = ATG_GAL4_TRANS: Attagene TRANS-FACTORIAL HepG2 Assay for GAL4 (Internal Marker) (AID 2282976; active = hit-call score of the fitted dose curve at least 0.9, where 1 is the maximum); conditions: HepG2 Attagene TRANS GAL4 internal marker reporter
Summary of the method: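 Fluorescence from capillary electrophoresis of labelled RT-PCR products quantifies reporter mRNA induction after 24 h dosing of HepG2 cells carrying transfected GAL4-UAS reporter transcription units. Vehicle DMSO serves as baseline.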

[17] = ATG_RORE_CIS: Attagene CIS-FACTORIAL HepG2 Assay for human RAR-related Orphan Receptor Element (RORE) (AID 2282959); conditions: HepG2 Attagene cis-factorial RORE reporter, mRNA; actives raise or lower the signal
Summary of the method: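 Multiplexed reporter assay measuring mRNA induction from a cis promoter element in transiently transfected HepG2 cells after 24 h treatment. Detection via RT-PCR and capillary electrophoresis fluorescence; DMSO serves as baseline.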

[18] = target: Estrogen receptor (Homo sapiens) (UniProt P03372); assay: ATG_ERa_TRANS: Attagene TRANS-FACTORIAL HepG2 Assay for human Estrogen Receptor alpha (ERa) (AID 2282970; active = hit-call score of the fitted dose curve at least 0.9, where 1 is the maximum); conditions: HepG2 Attagene TRANS ERa GAL4 reporter, mRNA
Estrogen receptor (Homo sapiens), sequence (P03372 whole entry, looked up, the tested form may be a part): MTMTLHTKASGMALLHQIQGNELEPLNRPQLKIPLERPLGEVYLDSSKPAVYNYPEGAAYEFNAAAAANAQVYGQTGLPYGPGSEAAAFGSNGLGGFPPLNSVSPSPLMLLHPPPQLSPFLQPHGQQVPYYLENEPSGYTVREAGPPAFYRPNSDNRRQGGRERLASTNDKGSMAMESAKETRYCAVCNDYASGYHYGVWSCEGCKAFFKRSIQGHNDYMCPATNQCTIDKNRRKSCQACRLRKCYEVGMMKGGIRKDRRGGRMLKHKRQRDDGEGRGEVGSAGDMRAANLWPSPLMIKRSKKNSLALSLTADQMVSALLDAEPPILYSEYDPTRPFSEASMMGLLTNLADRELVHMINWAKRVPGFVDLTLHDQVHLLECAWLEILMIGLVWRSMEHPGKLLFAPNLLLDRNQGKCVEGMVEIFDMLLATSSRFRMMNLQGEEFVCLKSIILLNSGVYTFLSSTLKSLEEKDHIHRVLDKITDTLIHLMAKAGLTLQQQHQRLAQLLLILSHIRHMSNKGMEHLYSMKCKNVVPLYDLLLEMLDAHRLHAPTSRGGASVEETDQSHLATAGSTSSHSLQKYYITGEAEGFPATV
Summary of the method: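 Transactivation via ERa-Gal4 chimera in HepG2; 24 hour incubation; reporter mRNA detected by fluorescence RT-PCR and capillary electrophoresis.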

Measured: AC50

COCCCOc1ccnc(CS(=O)c2nc3ccccc3[nH]2)c1C (stereo not drawn)
inactive: [1] | [2] | [3] | [4] | [5] | [6] | [7] | [8] | [9] | [10] | [11]

CCCCOCCOCCSC#N
inactive: [1] | [12] | [2] | [3] | [4] | [5] | [6] | [7] | [8] | [9] | [13] | [14] | [10] | [15] | [16]

OCc1cccnc1
inactive: [1] | [17] | [2] | [4] | [6] | [7] | [9] | [14] | [18] | [10]

CC[C@]12CCCN3CCc4c(n(c5ccccc45)[C@@](O)(C(=O)OC)C1)[C@@H]32
inactive: [1] | [3] | [4] | [5] | [6] | [7] | [8] | [9] | [13] | [10] | [11]

O=C(O)CN(CCN(CC(=O)O)CC(=O)O)CCN(CC(=O)O)CC(=O)O
inactive: [1] | [12] | [2] | [3] | [4] | [5] | [6] | [7] | [8] | [9] | [13] | [10] | [15] | [16] | [11]

COC(=O)C1=C(C)NC(C)=C(C(=O)OCCN(C)Cc2ccccc2)C1c1cccc([N+](=O)[O-])c1 (stereo not drawn)
active: [1] 20.5 µM | [9] 131 µM | [13] 0.227 µM
inactive: [12] | [17] | [2] | [3] | [4] | [5] | [6] | [7] | [8] | [18] | [10]

CCc1ccc(C=O)cc1
inactive: [1] | [12] | [17] | [2] | [3] | [4] | [5] | [6] | [7] | [8] | [9] | [13] | [14] | [10] | [11]

COc1cc(C(C)(C)C)c(O)c(C(C)(C)C)c1
inactive: [1] | [12] | [17] | [2] | [3] | [4] | [5] | [6] | [7] | [8] | [9] | [13] | [10] | [16] | [11]

CC(=O)C=CC1=C(C)CCCC1(C)C
inactive: [1] | [17] | [2] | [3] | [4] | [5] | [6] | [7] | [8] | [9] | [18] | [10]
active: [13] 1.26 µM

CC(C)C1CCC(O)CC1 (stereo not drawn)
inactive: [1] | [17] | [2] | [3] | [4] | [5] | [7] | [8] | [9] | [13] | [10]

COC(C(=O)O)c1ccccc1 (stereo not drawn)
inactive: [1] | [12] | [17] | [2] | [3] | [4] | [5] | [6] | [7] | [8] | [9] | [13] | [10]
